Data on 40 molecules can be found in PubChem BioAssay (NCI).

About 79,000 compounds went through this panel and 15% of them were active in at least one assay; those are over-represented in the sample as a whole. Values without a mark were called inactive. Calls of active or inactive are those of the source. No stated cut-off is given here; in the data, active means growth inhibition above about 70%; inactive means the rest. Where a SMILES comes first, the peptide text is derived from it. [ ]: non-standard residue; d: D form. The star is where a group is joined. Cbz = O=C(OCc1ccccc1)*; Nva = CCC[CH](N)C(=O)O

A short description of the first assay: NCI Yeast Anticancer Drug Screen. Data for the bub3 strain (AID 167). Particulars: S. cerevisiae bub3 mutant strain, at 50.0 µM, stronger effect = higher value. The procedure, abridged:
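Growth of a checkpoint-deficient yeast mutant is measured after compound exposure. Values represent inhibition relative to vehicle.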
Regarding `CCCNS(=O)(=O)c1ccccc1C(=O)NC1CCCCC1`, the growth inhibition was -19.7%.

Take `Nc1cc(Cl)c(F)cc1Cl`: the growth inhibition is 1.15%.

As to `C[N+](C)(Cn1nc(Cl)c2ccc([N+](=O)[O-])cc21)Cn1nc(Cl)c2ccc([N+](=O)[O-])cc21`, the growth inhibition was -0.25%.

As for `CCOC(=O)c1cc(C)nc2c1c(=O)n(-c1ccccc1)c(=O)n2CCCCN1CCN(c2ccccc2)CC1`, the growth inhibition is -21.8%.

In the case of `CC(=Nc1cccc2ccccc12)c1c(O)cc(C)oc1=O`, the growth inhibition is 16.1%.

Consider `COc1cc2ccccc2ccc1=O`, for which the growth inhibition was 13.6%.

In the case of `O=C(Cc1cc2ccccc2[nH]c1=O)Nc1ccccc1`, the growth inhibition is -2.2%.

In the case of `N=C(N)S/C=C/C(=O)O`, the growth inhibition was -13.8%.

For `CCOC(=O)CCC(NC(=O)C(CCC(=O)OCC)NC(=O)OCc1ccccc1)C(=O)O` (stereo not given) (tested in a mixture with another compound) (Cbz-Glu(OEt)-Glu(OEt)-OH; configuration not given here), the growth inhibition is -52.9%.

In the case of `O=C1C(OCc2ccccc2)=C(OCc2ccccc2)C(=O)c2ccccc21`, the growth inhibition was -30.1%.

In the case of `CN(C)Cc1ccccc1COC(=O)c1ccccc1`, the growth inhibition was 17.4%.

Take `CCCCCCC1NN(C(C)=O)C(CCCCCC)NN1C(C)=O` (stereo not given): the growth inhibition is 7.1%.

Turning to `NCCCC(=O)NCCCCCCCCCCNC(=O)CCCN`, the growth inhibition was -4.45%.

Turning to `O=[N+]([O-])c1cccc(CC(=S)N2CCOCC2)c1`, the growth inhibition was -2.3%.

As to `CNCCC(Oc1ccccc1OC)c1ccccc1` (stereo not given), the growth inhibition was 5.25%.

In the case of `NC1(C(=O)OCc2ccccc2)CCCC1`, the growth inhibition is -1.7%.

Take `CC(C)N1C(=O)c2ccccc2C1=O`: the growth inhibition is 15.1%.

Regarding `O=C1c2ccccc2-c2ccc3c4ccc5c6c(ccc(c7ccc1c2c73)c64)-c1ccccc1C5=O`, the growth inhibition is 5.75%.

With `O=S1(=O)NC2CCC3NS(=O)(=O)NC4CCC(N1)N4S(=O)(=O)N23` (stereo not given), the growth inhibition is -0.55%.

For `CC(C)(C)n1c(=O)[nH]c(=O)n1C(C)(C)C`, the growth inhibition is -32.8%.

On to `C[Si](C)(C)c1ccc2c(c1O)C(=O)c1ccccc1C2=O`, for which the growth inhibition was -1.15%.

In the case of `CC(C)(Oc1ccc(/C=C/C(=O)c2ccc(Cl)cc2)cc1)C(=O)Nc1c(Cl)cccc1Cl`, the growth inhibition is 12.8%.

As for `Cc1ccc(N=Nc2c(O)ccc3n[nH]nc23)cc1`, the growth inhibition is 18.9%.

For `CC1(c2cccc(N)c2)OCCO1`, the growth inhibition was 12.7%.

In the case of `Cc1cc(Br)c(NC(=O)c2c(-c3c(Cl)cccc3Cl)noc2C)c(Br)c1`, the growth inhibition was -11.7%.

Turning to `COC(=O)/C(=C\C(=O)c1ccc(Br)cc1)NN=C(c1ccccc1)c1ccccc1`, the growth inhibition was -20.1%.

As for `O=C(Nc1ccc(N=C=S)cc1Cl)c1ccc2ccccc2c1O`, the growth inhibition was 4.05%.

As for `O=C1CCCCCCCC(=O)Nc2ccc3nc4ccccc4c(c3c2)SCCCCCCCCCSc2c3ccccc3nc3ccc(cc23)N1`, the growth inhibition is -6.5%.

Regarding `CCCC(NC(=O)OCc1ccccc1)C(=O)NC(Cc1ccc(O)cc1)C(=O)O` (stereo not given) (Cbz-[Nva]-Tyr-OH; configuration not given here), the growth inhibition is -16.4%.

On to `O=S(CCO)c1ccc(Cl)cc1` (stereo not given), for which the growth inhibition is 2.75%.

`CC1(C)CSC(C)(C)C(=O)N1`: the growth inhibition was -2.2%.

As to `CCOc1c(Cl)c(Cl)c(Cl)c(Cl)c1Cl`, the growth inhibition is -2.9%.

Take `N#Cc1nc(Cc2ccccc2)oc1N`: the growth inhibition was -26.1%.

As to `Cc1nc(-n2nc(-c3ccccc3)cc2-c2ccccc2)sc1C(=O)/C=C/c1ccc(Cl)c(Cl)c1`, the growth inhibition is 22.4%.

For `COC(=O)c1c(O)ccc(O)c1C(=O)OC`, the growth inhibition is -6.4%.

Turning to `COC(=O)c1cc([N+](=O)[O-])c(Br)s1`, the growth inhibition is 99.3% (active).

For `CCOC(=O)NC(C(=O)OCC)(N1CCN(c2cc3c(cc2F)c(=O)c(C(=O)O)cn3CC)CC1)C(F)(F)F` (stereo not given), the growth inhibition was -7.55%.

Turning to `CCCCCCCCCSCCOC(=S)N(C)C`, the growth inhibition is 21.8%.

As for `CN(C)C(=O)NC(=S)N(C)C`, the growth inhibition was 4.05%.

For `CCC1(CC)CC(=O)NC1=O`, the growth inhibition is -26%.

A further assay is described as follows: NCI Yeast Anticancer Drug Screen. Data for the mlh1 rad18 strain (AID 175). Particulars: S. cerevisiae mlh1 rad18 strain growth inhibition; at 50.0 µM; stronger effect = higher value. A digest of the protocol:
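Cells of a genetically altered yeast strain, deficient in DNA damage repair, were treated with compound. Their growth was then compared with that of vehicle-treated cultures to give inhibition.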
With `CCCNS(=O)(=O)c1ccccc1C(=O)NC1CCCCC1`, the growth inhibition is 22.2%.

As for `Nc1cc(Cl)c(F)cc1Cl`, the growth inhibition is -14.2%.

Consider `C[N+](C)(Cn1nc(Cl)c2ccc([N+](=O)[O-])cc21)Cn1nc(Cl)c2ccc([N+](=O)[O-])cc21`, for which the growth inhibition was 27.9%.

With `CCOC(=O)c1cc(C)nc2c1c(=O)n(-c1ccccc1)c(=O)n2CCCCN1CCN(c2ccccc2)CC1`, the growth inhibition is -29.1%.

For `CC(=Nc1cccc2ccccc12)c1c(O)cc(C)oc1=O`, the growth inhibition was 14.1%.

On to `COc1cc2ccccc2ccc1=O`, for which the growth inhibition was 4.5%.

`O=C(Cc1cc2ccccc2[nH]c1=O)Nc1ccccc1`: the growth inhibition is -5.55%.

On to `N=C(N)S/C=C/C(=O)O`, for which the growth inhibition is -19.6%.

With `CCOC(=O)CCC(NC(=O)C(CCC(=O)OCC)NC(=O)OCc1ccccc1)C(=O)O` (stereo not given) (tested in a mixture with another compound) (Cbz-Glu(OEt)-Glu(OEt)-OH; configuration not given here), the growth inhibition was 38.6%.

With `O=C1C(OCc2ccccc2)=C(OCc2ccccc2)C(=O)c2ccccc21`, the growth inhibition was 36.3%.

Turning to `CN(C)Cc1ccccc1COC(=O)c1ccccc1`, the growth inhibition was 17.5%.

For the molecule `CCCCCCC1NN(C(C)=O)C(CCCCCC)NN1C(C)=O` (stereo not given), the growth inhibition is -3.75%.

Take `NCCCC(=O)NCCCCCCCCCCNC(=O)CCCN`: the growth inhibition was 24.4%.

Turning to `O=[N+]([O-])c1cccc(CC(=S)N2CCOCC2)c1`, the growth inhibition is 6.6%.

Consider `CNCCC(Oc1ccccc1OC)c1ccccc1` (stereo not given), for which the growth inhibition is 19.1%.

As to `NC1(C(=O)OCc2ccccc2)CCCC1`, the growth inhibition is 37.9%.

Regarding `CC(C)N1C(=O)c2ccccc2C1=O`, the growth inhibition is 14.3%.

With `O=C1c2ccccc2-c2ccc3c4ccc5c6c(ccc(c7ccc1c2c73)c64)-c1ccccc1C5=O`, the growth inhibition was 18.4%.

Take `O=S1(=O)NC2CCC3NS(=O)(=O)NC4CCC(N1)N4S(=O)(=O)N23` (stereo not given): the growth inhibition was -8.25%.

Take `CC(C)(C)n1c(=O)[nH]c(=O)n1C(C)(C)C`: the growth inhibition was -22.2%.

On to `C[Si](C)(C)c1ccc2c(c1O)C(=O)c1ccccc1C2=O`, for which the growth inhibition is 3.3%.

`CC(C)(Oc1ccc(/C=C/C(=O)c2ccc(Cl)cc2)cc1)C(=O)Nc1c(Cl)cccc1Cl`: the growth inhibition is 19%.

Turning to `Cc1ccc(N=Nc2c(O)ccc3n[nH]nc23)cc1`, the growth inhibition is 6.95%.

On to `CC1(c2cccc(N)c2)OCCO1`, for which the growth inhibition is 11.9%.

Turning to `Cc1cc(Br)c(NC(=O)c2c(-c3c(Cl)cccc3Cl)noc2C)c(Br)c1`, the growth inhibition was 4.9%.

`COC(=O)/C(=C\C(=O)c1ccc(Br)cc1)NN=C(c1ccccc1)c1ccccc1`: the growth inhibition was -20.4%.

Take `O=C(Nc1ccc(N=C=S)cc1Cl)c1ccc2ccccc2c1O`: the growth inhibition is 8.25%.

Consider `O=C1CCCCCCCC(=O)Nc2ccc3nc4ccccc4c(c3c2)SCCCCCCCCCSc2c3ccccc3nc3ccc(cc23)N1`, for which the growth inhibition is 4.2%.

For the molecule `CCCC(NC(=O)OCc1ccccc1)C(=O)NC(Cc1ccc(O)cc1)C(=O)O` (stereo not given) (Cbz-[Nva]-Tyr-OH; configuration not given here), the growth inhibition was 10%.

Turning to `O=S(CCO)c1ccc(Cl)cc1` (stereo not given), the growth inhibition was -23.9%.

As to `CC1(C)CSC(C)(C)C(=O)N1`, the growth inhibition is -1.1%.

On to `CCOc1c(Cl)c(Cl)c(Cl)c(Cl)c1Cl`, for which the growth inhibition is 5.4%.

As for `N#Cc1nc(Cc2ccccc2)oc1N`, the growth inhibition is -22.6%.

For the molecule `Cc1nc(-n2nc(-c3ccccc3)cc2-c2ccccc2)sc1C(=O)/C=C/c1ccc(Cl)c(Cl)c1`, the growth inhibition was 12.8%.

Consider `COC(=O)c1c(O)ccc(O)c1C(=O)OC`, for which the growth inhibition is -21.6%.

In the case of `COC(=O)c1cc([N+](=O)[O-])c(Br)s1`, the growth inhibition was 99.3% (active).

For the molecule `CCOC(=O)NC(C(=O)OCC)(N1CCN(c2cc3c(cc2F)c(=O)c(C(=O)O)cn3CC)CC1)C(F)(F)F` (stereo not given), the growth inhibition is -5.05%.

On to `CCCCCCCCCSCCOC(=S)N(C)C`, for which the growth inhibition is 34.6%.

Regarding `CN(C)C(=O)NC(=S)N(C)C`, the growth inhibition was 4.95%.

Take `CCC1(CC)CC(=O)NC1=O`: the growth inhibition is -11.1%.
